# Assay outcomes deposited in PubChem BioAssay by several laboratories.
# A selection: hits, their analogues and other compounds. The true share with any hit is near 13%.
# CHOP inhibitor = CHOP inhibition in unfolded protein response. CHO-K1 CHOP-promoter luciferase, tunicamycin-induced, 15-18 h. AID 2732. actives 3.8% (n = 220,000). inhibition, % at 10 µM;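 active means compounds that reduced the stress-induced luciferase reporter signal by more than about 70% of percent inhibition, limit read from the data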;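 further: 0% = tunicamycin plus vehicle and 100% = wells without tunicamycin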
# RAM inhibit = inhibitors of the yeast RAM network | inhibition, % at 50 µM | actives 1.8% (n = 190,000) | S. cerevisiae dse1pr::URA3 reporter, 5-FOA growth OD615, 2 d; analog-sensitive cbk1-as2 kinase mutant strain;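 active means inhibition above a set limit, 3 SD over mean compound inhibition, cut at about 8.4% in these data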;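 further: 0% = DMSO-only wells with no growth and 100% = 10 µM 1-NA-PP1 full growth; inhibition rescues growth on 5-FOA so higher OD means more RAM inhibition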
# WT yeast gro inh = growth inhibition of WT yeast, mitochondrial fusion screen; actives 2.1% (n = 190,000); mitochondrial fusion phenotypic screen, WT strain; inhibition, % at 10 µM; in the data active means inhibition above about 58%; tested in S. cerevisiae
# Lmaj promast = inhibitors of Leishmania major promastigote growth. AID 1063. Leishmania major promastigotes, resazurin fluorescence viability. inhibition, % at 10 µM. actives 9% (n = 200,000); in the data active means inhibition above about 50%;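 further: promastigotes grown with compound for 44 hours at 28 °C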
# Active calls of the source: *; x = no result shown.
SMILES,CHOP inhibitor,RAM inhibit,WT yeast gro inh,Lmaj promast
Cc1cccc(NNC(N)=S)c1C,8,0,1,-1
Cc1onc(-c2ccccc2)c1NC(=O)N(CCC#N)Cc1ccccc1,-14,x,x,x
Cc1ccc(CSc2ncnc3c2cnn3Cc2ccccc2)cc1,56,0,76*,4
Cc1ccccc1OCC(O)CN1CCC(C)CC1 (stereo not given),-7,5,3,72*
COCCn1c(SCC(=O)N2CCc3ccccc3C2)nc2cc(Cl)ccc2c1=O,42,1,15,60*
CCCCNc1c2c3c(cccc3n(C)c1=O)C(=O)c1ccccc1-2,82*,9.2*,64*,6
O=C(Nc1ccccc1)N1N=CCC1c1ccccc1 (stereo not given),10,0,6,-2
Cc1ccc2c(N)c(C#N)sc2n1,27,1,87*,3
CCOC(=O)c1c(C)n(C)c2ccc(O)c(CN3CCCCC3)c12,14,1,-2,31
COc1ccc(/C=N/N=C2/SCC(=O)N2Cc2ccccc2)cc1,47,x,x,x
Cn1c(SCC(=O)Nc2cccc(Br)c2)nnc1-c1cc2ccccc2o1,91*,3,5,-3
CSc1ccc(/C=C/c2cc(=O)c3ccccc3[nH]2)cc1,10,3,5,13
O=C(NC1CCCC1)C1CCCN(S(=O)(=O)c2cccc3cccnc23)C1 (stereo not given),33,8.7*,12,-5
Cc1c(-n2c(SC(C)C(=O)NC(N)=O)nc3ccccc3c2=O)c(=O)n(-c2ccccc2)n1C (stereo not given),8,3,-11,-1
N#CC1=C2SCC(O)(c3ccccc3)N2C(=O)CC1c1cccs1 (stereo not given),x,1,6,90*
COc1cccc(OCC(O)CN2CCN(c3ccccc3)CC2)c1 (stereo not given),-17,x,x,x
CCCc1nc2sc3c(=O)n(N)cnc3c2c2c1CCCC2,74*,2,-8,33
Cc1ccc(S(=O)(=O)N(C)c2ccccc2C(=O)NC2CCCC2)cc1,-15,0,0,36
CC(C)c1ccc(N2CC(C)(C)C2=O)cc1,-7,-1,-8,-8
COc1ccc(S(=O)(=O)Oc2ccc3c(c2)O/C(=C\c2cccnc2)C3=O)cc1,54,1,9,86*
COC(=O)C1CCN(S(=O)(=O)Cc2ccccc2)CC1,-3,0,-11,-7
CCCOc1ccc(C(=O)CCN2CCCCC2)cc1,0,-2,-8,90*
COc1ccc(C(=O)Nc2ccc(S(=O)(=O)N3CCCCC3)cc2)cc1OC,56,0,-6,67*
C/C(=N\NC(=O)c1ccc(N2CCCC2=O)cc1)c1ccncc1,50,x,x,x
Cc1onc(-c2c(F)cccc2Cl)c1C(=O)Nc1nc2c(s1)CCCC2,84*,2,0,58*
SMILES,CHOP inhibitor,RAM inhibit,WT yeast gro inh,Lmaj promast
COc1ccc(-c2csc(NC(=O)CCS(=O)(=O)c3ccccc3)n2)c(OC)c1,28,x,x,x
COc1cc(NS(=O)(=O)c2ccc(N/C=C(\C#N)c3nc4cc(Cl)ccc4o3)cc2)nc(OC)n1,92*,9.1*,-2,-7
O=C(Cn1nnc(-c2ccccc2Cl)n1)N/N=C/c1ccc(-c2cccc(Cl)c2)o1,74*,3,12,-5
Nc1cccc(/C=C/c2ccncc2)c1,2,x,x,x
CCN1C(=O)/C(=C\C=C\c2ccccc2[N+](=O)[O-])SC1=S,6,8.6*,4,-1
O=C(Nc1ccc([N+](=O)[O-])cc1)c1cc2ccccc2nc1Cl,30,x,x,x
COc1ccc(N2C(=O)C(CC(=O)Nc3ccccc3)N(Cc3ccccn3)C2=S)cc1 (stereo not given),6,0,-6,23
Cc1nn2c(NCCCn3ccnc3)cc(C(C)C)nc2c1-c1ccccc1,1,x,x,x
N#Cc1c(-c2cccnc2)c2c([nH]c1=S)CCCC2,2,2,91*,-5
C/C(CCN1CCc2nc(-c3ccccc3)c(-c3ccccc3)cc2C1)=N\O[C@H](C)c1cn([C@H](CO)Cc2ccccc2)nn1,36,1,8,3
COc1cccc(-c2nc3ccccc3s2)c1,73*,-1,15,-1
O=C(CCCN1C(=O)c2cccc3cccc(c23)C1=O)NC1CCS(=O)(=O)C1 (stereo not given),-14,0,4,-2
O=C(Nc1ccc(Cl)c(Cl)c1)O/N=C/c1ccncc1,5,2,74*,17
O=C1CN(C(=O)Cn2ncc(Cl)c(Cl)c2=O)c2ccccc2N1,92*,0,-9,74*
c1ccc(CSC2=NNC(c3ccccn3)S2)cc1 (stereo not given),17,x,x,x
Cc1cccc(C)c1NC(=S)NC1CCCCC1,24,2,70*,10
COc1ccc(N2CCN(c3ncnc4c3[nH]c3ccccc34)CC2)cc1,50,4,0,14
COc1ccc(/C=C(\NC(=O)c2ccccc2)C(=O)NC2CCS(=O)(=O)C2)cc1 (stereo not given),7,x,x,x
Cc1nn2c(N3CCOCC3)c3c(nc2c1-c1ccccc1)CCCC3,72*,1,42,25
N/C(=N\OC(=O)C12CC3CC(CC(C3)C1)C2)c1cccnc1,-6,0,-5,1
COc1ccc(-c2csc(NC(=O)c3ccccc3NS(=O)(=O)c3ccc(C)cc3)n2)cc1,58,-1,11,5
Cc1ccc(CSCC(=O)NCc2ccc3c(c2)OCO3)cc1,15,x,x,x
Cc1ccccc1CSc1nnc([C@@H]2CCCN2)o1,-17,x,x,x
CCOc1ccccc1OCC(=O)NCc1ccco1,77*,1,-5,-9
CCN(CC)C(=O)CSc1nc2c(sc(=S)n2CC)c(=O)n1-c1ccccc1,-9,2,-1,59*
SMILES,CHOP inhibitor,RAM inhibit,WT yeast gro inh,Lmaj promast
COC(=O)CSc1c(-c2ccccc2)c2cc(Cl)ccc2[nH]c1=O,80*,1,x,-5
COc1ccc2nc(SCC(=O)N3CCCCCC3)c(C#N)cc2c1,38,4,0,80*
Cc1ccc(N2CCN(C(=O)c3ccccc3NC(=O)/C=C\C(=O)O)CC2)cc1,-20,-1,-7,-3
O=C(C1CC1)N1CCN(C(c2ccccc2)c2ccccc2)CC1,45,2,17,12
COc1ccc(OC)c(-n2c(SCC(=O)Nc3cccc(S(N)(=O)=O)c3)nc3ccccc3c2=O)c1,4,x,x,x
c1ccc(-c2nc(N3CCN(c4ccccc4)CC3)nc(-n3ccnc3)n2)cc1,8,-1,68*,67*
N=C1C(c2nc(-c3ccc(Br)cc3)cs2)=C(O)CN1NC(=O)c1ccc([N+](=O)[O-])cc1,-23,3,-2,-4
Cc1c(N2C(=O)c3cccc4cccc(c34)C2=O)c(=O)n(-c2ccccc2)n1C,7,0,97*,-2
CCCCOc1ccc(C(=O)Nc2ccc(C)cc2[N+](=O)[O-])cc1,-42,9.1*,1,-1
Cn1c(SCc2cccc(Cl)c2)nc(C(F)(F)F)cc1=O,84*,3,1,4
OC1CCN(C(=S)Nc2ccc(Oc3ccccc3)cc2)CC1,19,1,14,-6
Cc1ccc(NC(=S)N2CCC(N(C)CC3CCCO3)CC2)cc1 (stereo not given),13,0,-8,76*
